Among the data in PubChem BioAssay AID1529 (NMMLSC, 2009) are binding response (% of control) values, retold here.

The whole screen tested about 290,000 compounds, of which about 4,200 (1.4%) were called active. Only a selection was taken, and actives are over-represented in it overall. Unmarked numbers belong to inactive results.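 Rule for the calls: active = binding response more than 3 SD above or below the average of its plate-row segment, actives on both sides; inconclusive = wells at one plate position flagged as instrument error; inactive = the rest.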

The target of this assay is Mitogen-activated protein kinase kinase kinase 3 (Homo sapiens) (UniProt Q99759). The experiment in a line: compounds raising or lowering MEK5 association with MEKK3 PB1 – biochemical, wildtype MEKK3, multiplex bead flow cytometry, Alexa488-MEK5, primary screen (AID 1529).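 Note: Alexa488 bead fluorescence after subtracting the streptavidin-only scavenger bead signal.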 To be noted: bead-based flow cytometry, Alexa488-MEK5 binding to MEKK3; at 10 µM; actives lie on both sides; 0 = blocked by unlabeled MEK5, 100 = vehicle. (In general: Flow cytometry measures light scatter and fluorescence of single cells or particles in a stream.)
Mitogen-activated protein kinase kinase kinase 3 (Homo sapiens), sequence (Q99759 whole entry, looked up): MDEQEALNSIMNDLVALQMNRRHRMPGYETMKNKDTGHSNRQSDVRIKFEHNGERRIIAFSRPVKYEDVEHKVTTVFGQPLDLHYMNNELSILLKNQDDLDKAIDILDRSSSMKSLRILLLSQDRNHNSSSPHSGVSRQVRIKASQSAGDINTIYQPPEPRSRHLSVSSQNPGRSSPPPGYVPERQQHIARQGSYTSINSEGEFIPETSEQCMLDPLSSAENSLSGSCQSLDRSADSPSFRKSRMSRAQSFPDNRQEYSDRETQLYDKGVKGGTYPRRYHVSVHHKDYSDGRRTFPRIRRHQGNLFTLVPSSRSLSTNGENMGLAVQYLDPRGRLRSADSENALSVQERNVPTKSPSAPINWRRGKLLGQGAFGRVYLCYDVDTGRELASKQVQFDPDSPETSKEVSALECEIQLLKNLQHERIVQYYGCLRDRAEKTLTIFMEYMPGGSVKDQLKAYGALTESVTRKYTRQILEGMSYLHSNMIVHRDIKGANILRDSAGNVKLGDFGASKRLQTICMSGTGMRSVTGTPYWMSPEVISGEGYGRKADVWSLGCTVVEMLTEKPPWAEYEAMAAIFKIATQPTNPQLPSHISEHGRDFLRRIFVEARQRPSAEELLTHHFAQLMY
Regarding `COc1ccc(C(=O)NC(=S)NC2CCCCC2)cc1`, the binding response (% of control) is 106%.
The figure for `O=[N+]([O-])c1ccccc1NCc1ccccc1Cl` is 66%; for `CCc1nn(CCCC(=O)Nc2ccc(C)cc2C)c(=O)c2cc3occc3n12` it is 99%.
The result for `CC(=O)Nc1ccc(C(=O)Nc2nc(-c3cc(C)n(Cc4ccccc4)c3C)cs2)cc1` reads 131% (active); that for `CN1CCN(C(=O)c2ccccc2NC(=O)COc2ccccc2Cl)CC1`, 101%; that for `CCOC(=O)c1cc(-c2nnc(-c3cc(OC)c(OC)c(OC)c3)o2)c(C)nc1C`, 100%.
`COc1ccc(Cl)cc1NC(=O)CCS(=O)(=O)c1ccc(Br)cc1`: the binding response (% of control) was 80% [inhibitor] (active).
Turning to `Cc1noc(C)c1S(=O)(=O)Nc1ccc(C(=O)O)cc1`, the binding response (% of control) is 98%.
As for `O=c1[nH]snc1-c1c(Cl)cccc1Cl`, the binding response (% of control) is 105%.
For `COC(=O)c1cccc(N(CC(=O)NCC2CCCO2)C(=O)CCC(=O)Nc2cc(C)on2)c1` (centres undefined), the binding response (% of control) was 103%.
For `O=S(=O)(c1ccccc1)N(Cc1cccc(F)c1)c1ccccc1`, the binding response (% of control) is 99%.
The result for `CN(C(=O)c1cc2c(=O)n3ccccc3nc2s1)C1CCCCC1` reads 100%.
Take `Cc1ccccc1-n1c(C)cc(/C=C2\NC(=O)NC2=O)c1C`: the binding response (% of control) was 57%.
With `CC(=O)Nc1ccc(NC(=O)COc2ccccc2C(=O)Nc2cccc(Cl)c2Cl)cc1`, the binding response (% of control) is 184% (active).
In the case of `O=C(N/N=C/c1ccc(OCc2ccccc2)cc1)c1ccc(O)cc1`, the binding response (% of control) was 119%.
The figure for `CCn1c(=S)sc2c(=O)n(CC(=O)Nc3cccc(Br)c3)c(C)nc21` is 102%.
On to `CC(=O)N1CCN(S(=O)(=O)c2ccc(C)c([N+](=O)[O-])c2)C1C(C)C` (centres undefined), for which the binding response (% of control) is 128% (active).
In the case of `CC(=O)Nc1ccc(Oc2ccc3c(c2)C(=O)NC3=O)cc1`, the binding response (% of control) was 105%.
The result for `O=C(CCCCCn1c(=S)[nH]c2ccsc2c1=O)NC1CCCCC1` reads 102%; that for `Cc1c(C#N)c2ncn(CC#N)c(=O)c2n1-c1ccccc1`, 122% (active); that for `O=C(Nc1ccn(Cc2ccccc2)n1)c1n[nH]c([N+](=O)[O-])c1Cl`, 99%.
As to `Cc1ccc(N2CCN(C3=NC(=O)/C(=C\c4cccs4)S3)CC2)cc1`, the binding response (% of control) was 98%.
The figure for `Cc1ccc(-c2noc(CSc3nnc(-c4ccncc4)n3-c3ccc(F)cc3)n2)cc1` is 106%; for `CC(C)CC(=O)NC(=S)Nc1cc(C(=O)O)ccc1Cl` it is 132% (active); for `CCCOc1ccc(Cl)cc1Nc1nc(NCCO)nc(N2CCCC2)n1` it is 108%.
For `CC(C)CC(=O)NC(=S)Nc1ccc(F)cc1F`, the binding response (% of control) is 117%.
Consider `Cc1ccc(S(=O)(=O)N[C@@H](Cc2ccccc2)C(=O)N2CCC(C(=O)N[C@H](C(=O)O)C(C)O)CC2)cc1` (some centres undefined), for which the binding response (% of control) is 107%.
As to `Cc1cc(C)cc(C(=O)NC(=S)Nc2ccc3[nH]c(=O)[nH]c3c2)c1`, the binding response (% of control) is 105%.
Regarding `O=Cc1ccc(Oc2cccc(C(F)(F)F)c2)nc1`, the binding response (% of control) is 98%.
The result for `O=C(NCCC1=CCCCC1)c1ccc(Cl)c([N+](=O)[O-])c1` reads 153% (active); that for `CC(C)c1ccc(C(=O)NCCCc2ccccc2)cc1`, 2% [inhibitor] (active); that for `CC(C)(C)C(=O)Nc1ccc(-c2cn3cccnc3n2)cc1`, 107%.
For `CCC(C)(C)NC(=O)C1c2ccccc2Oc2ccccc21`, the binding response (% of control) is 99%.
`COc1ccc(S(=O)(=O)N2CCOC2CNC(=O)C(=O)NCc2ccc(F)cc2)cc1` (centres undefined): the binding response (% of control) is 98%.
With `CCc1ccnc(NC(=O)Nc2ccc(OCc3ccccc3)cc2)c1`, the binding response (% of control) is 104%.
`COc1ccc(CCNc2nc3ccc(C)cc3n3cnnc23)cc1OC`: the binding response (% of control) is 102%.
With `Cc1onc(-c2ccccc2Cl)c1C(=O)OCC(=O)c1ccccc1`, the binding response (% of control) was 1% [inhibitor] (active).
Turning to `CCCN(CCC)c1nc2c(C)cccn2c(=O)c1/C=C1/SC(=S)N(Cc2ccco2)C1=O`, the binding response (% of control) is 32% [inhibitor] (active).
Regarding `CSc1ncccc1C(=O)NC1CCCCCC1`, the binding response (% of control) was 102%.
As to `O=C(c1cnn(-c2ccc(Cl)cc2)c1)c1ccccc1O`, the binding response (% of control) is 129% (active).
On to `COc1ccc(C(=O)O/N=C(\N)c2ccccn2)cc1[N+](=O)[O-]`, for which the binding response (% of control) was 107%.
With `CCOC(=O)c1cc2c(nc1NC(=S)Nc1ccccc1)CC(C)(CC)OC2` (centres undefined), the binding response (% of control) was 128% (active).
For `O=C(CCCOc1ccccc1)Nc1cccc(C(=O)O)c1`, the binding response (% of control) is 106%.
The result for `CCn1cc(CN2CCC(C(=O)Nc3cccc(-c4cccc(Cl)c4)c3)CC2)c(C)n1` reads 107%; that for `CCOC(=O)c1cn[nH]c1NC(=S)Nc1ccccc1`, 93%.
The result for `COc1cc(-c2nc(-c3ccncc3)no2)cc(OC)c1OC` reads 1% [inhibitor] (active); that for `COC(=O)c1ccc(NC(=O)c2cc3c(CO)cnc(C)c3oc2=Nc2cccc(C(N)=O)c2)cc1`, 102%; that for `CCc1ccc2nc3sc(C(=O)Nc4nnc(CC)s4)c(N)c3cc2c1`, 103%.
As for `CCOC(=O)N1CCN(C(=O)c2cn(C)c3ccc(S(=O)(=O)N(CC)CC)cc3c2=O)CC1`, the binding response (% of control) is 98%.
The figure for `CCOc1ccccc1CNS(=O)(=O)c1cc(-c2cc(C)no2)ccc1C` is 96%.
For the molecule `CCn1cc(/C=C(\NC(=O)c2ccc(C)cc2)C(=O)NCCN2CCOCC2)c2ccccc21`, the binding response (% of control) is 102%.
On to `O=C(CN(c1cc(C(F)(F)F)ccc1Cl)S(=O)(=O)c1ccccc1)NCc1cccnc1`, for which the binding response (% of control) was 101%.
On to `CC(C)(C)OC(=O)NNc1c2ccccc2nc2ccccc12`, for which the binding response (% of control) is 91%.
As for `COC(=O)C1=C[C@@H](C(=O)OC)[C@@H]2C3=C(C(=O)[C@]2(C)NC(=O)c2ccccc2)[C@H](C)n2c(=O)n(C)c(=O)n2[C@@H]3C1`, the binding response (% of control) was 108%.
Turning to `CC(=O)Nc1cccc(Oc2cc(C#N)c(C#N)cc2N2CCOCC2)c1`, the binding response (% of control) is 97%.
As for `COc1ccccc1Cc1nc(-c2ccc(C)cc2)no1`, the binding response (% of control) is 101%.
The result for `Oc1ccc(Br)cc1/C=N/Nc1ccccn1` reads 99%; that for `COc1ccc(C(=O)CCc2ccccc2O)c(OC)c1`, 97%.
For `CCOC(=O)CCc1c(C)c(C#N)c2[nH]c3ccccc3n2c1=O`, the binding response (% of control) was 109%.
